Data published in PubChem BioAssay AID1159580 (chemical genetic matrix, 2015).
The campaign covered roughly 5,500 compounds. About 2,000 (36%) were called active. Roughly 18% stayed inconclusive and do not appear here. Cut-off read from the data, not from the text of the source: active = normalized growth mostly below about 0.91 (no sharp cut-off); inconclusive = no clear call, values can overlap the other calls; inactive = mostly above about 0.92. Some of the results follow.

Test: chemical genetic growth profiling, strain panel (AID 1159580);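 note: tested at 20 µM; growth read once vehicle control cultures reached saturation at 30 °C; 1 = growth at the plate median or of vehicle wells; lower values mean less growth of the strain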
Conditions: S. cerevisiae deletion strains, growth OD

Measured: normalized growth

C[C@@H](NCCc1ccc(O)cc1)[C@@H](O)c1ccc(O)cc1
inactive: locus YAL040C, strain CLN3, active compounds read low 0.986 | locus YCL061C, strain MRC1 (second series), active compounds read low 0.989 | locus YDR150W, strain NUM1, active compounds read low 1.01 | locus YDR363W, strain ESC2, active compounds read low 0.991 | locus YER002W, strain NOP16, active compounds read low 0.992 | locus YGR229C, strain SMI1, active compounds read low 0.99 | locus YJR075W, strain HOC1, active compounds read low 0.993 | locus YMR263W, strain SAP30, active compounds read low 0.986 | locus YMR307W, strain GAS1, active compounds read low 1.02 | locus YNL128W, strain TEP1, active compounds read low 0.994 | locus YNL153C, strain GIM3, active compounds read low 1.03 | locus YNL175C, strain NOP13, active compounds read low 0.999 | locus YNL197C, strain WHI3, active compounds read low 0.992 | locus YNL224C, strain SQS1, active compounds read low 0.991 | locus YNL322C, strain KRE1, active compounds read low 0.974 | locus YOR083W, strain WHI5 (second series), active compounds read low 1 | locus YPL055C, strain LGE1, active compounds read low 0.995
